Reference: PubChem BioAssay AID2284142 (EPA ToxCast)
The source made the active and inactive calls. The calls were made as follows: active = hit-call score of the fitted dose curve at least 0.9, where 1 is the maximum; inactive = score below 0.9.

molecular target: human Adenosine Receptor A1 Agonism, ADORA1 (gene 134) (UniProt P30542); experiment: ERF_FR_GPCR_hADORA1: Eurofins (ERF) G Protein-Coupled Receptor (GPCR) Radioligand Binding LeadHunter Assay for human Adenosine Receptor A1 Agonism
Protocol: ERF_FR_GPCR_hADORA1 is a biochemical, single-readout assay that uses extracted gene-proteins in a cell-free assay. Measurements were taken 1 hour after chemical dosing in a 96-well plate. See A1 Human Adenosine GPCR Binding (Agonist Radioligand) Assay, Cerep.ERF_FR_GPCR_hADORA1 is an assay component calculated from the ERF_FR_GPCR_hADORA1 assay. It is designed to measure radioligand binding using a type of binding reporter as detected by scintillation counting with radiometry technology.Data from the assay component ERF_FR_GPCR_hADORA1 was analyzed at the assay endpoint, ERF_FR_GPCR_hADORA1, in the positive analysis fitting direction relative to DMSO as the negative control and baseline of activity. Using a type of binding reporter, […] activity can be used to understand changes in binding as they relate to gene ADORA1. To generalize the intended target to other relatable targets, this assay endpoint is annotated to the gpcr intended target family, where the subfamily is adenosine.
2) Dose Response: 90 ul of 10 mM stock -OR- 1 mg (pre-weighed) for a top concentration at 10 uM.

human Adenosine Receptor A1 Agonism, ADORA1 (gene 134), sequence (P30542 whole entry, looked up): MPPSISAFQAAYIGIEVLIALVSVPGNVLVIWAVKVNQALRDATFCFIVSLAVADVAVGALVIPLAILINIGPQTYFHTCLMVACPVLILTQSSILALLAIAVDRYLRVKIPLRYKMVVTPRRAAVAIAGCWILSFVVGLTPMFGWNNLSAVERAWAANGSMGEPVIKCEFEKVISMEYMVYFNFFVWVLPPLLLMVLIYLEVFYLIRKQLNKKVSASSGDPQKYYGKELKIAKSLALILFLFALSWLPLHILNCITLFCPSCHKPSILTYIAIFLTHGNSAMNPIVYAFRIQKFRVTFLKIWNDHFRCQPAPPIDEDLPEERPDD

Row | SMILES | AC50
1 | O=C(/C=C/c1ccc(O)cc1)CC(=O)/C=C/c1ccc(O)cc1 | 1920 nM (active)
